Data as given in PubChem BioAssay (EPA / NIEHS).
Calls of active or inactive are those of the source. Rule for the calls: active = hit-call score of the fitted dose curve at least 0.9, where 1 is the maximum; inactive = score below 0.9.

Legend:
Conditions in all cases: mRNA level, 48 h; actives raise or lower the signal
[1] = read-out: Cytochrome P450 3A4 (Homo sapiens) (UniProt P08684); assay: LTEA_HepaRG_CYP3A4: Life Technologies and Expression Analysis (LTEA) Assay for CYP3A4 using HepaRG (AID 2283487)
How it was run: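 Differentiated HepaRG cells in serum-free induction medium exposed in duplicate for 48 h to 8 half-log concentrations up to 100 uM in 0.5% DMSO. CYP3A4 mRNA measured by qRT-PCR normalized to ACTB, GAPDH and POLR2A; bidirectional fit versus DMSO.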

[2] = read-out: DNA damage-inducible transcript 3 (DDIT3), DDIT3 (gene 1649); assay: LTEA_HepaRG_DDIT3: Life Technologies and Expression Analysis (LTEA) Assay for DNA damage-inducible transcript 3 (DDIT3) using HepaRG (AID 2283488)
How it was run: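 Differentiated human HepaRG cells in serum-free induction medium were exposed in duplicate for 48 h to 8 concentrations (top 100 uM, half-log steps, 0.5% DMSO). DDIT3 mRNA measured by TaqMan qRT-PCR, normalized to ACTB/GAPDH/POLR2A; bidirectional fit versus DMSO.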

[3] = read-out: Pro-epidermal growth factor (Homo sapiens) (UniProt P01133); assay: LTEA_HepaRG_EGF: Life Technologies and Expression Analysis (LTEA) Assay for Epidermal growth factor (EGF) using HepaRG (AID 2283489)
How it was run: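 EGF transcript measured by Fluidigm TaqMan qRT-PCR with three housekeeping genes for normalization, 48 h after dosing HepaRG cultures in duplicate (top 100 uM, half-log steps, 0.5% DMSO vehicle). Gain or loss relative to DMSO fitted.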

[4] = read-out: Early growth response protein 1 (EGR1) transcription factor, EGR1 (gene 1958); assay: LTEA_HepaRG_EGR1: Life Technologies and Expression Analysis (LTEA) Assay for Early growth response protein 1 (EGR1) transcription factor using HepaRG (AID 2283490)
How it was run: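 Differentiated HepaRG cells in serum-free induction medium exposed 48 hours, duplicate, to 8 half-log concentrations up to 100 uM in 0.5% DMSO. EGR1 mRNA measured by TaqMan qRT-PCR, normalized to ACTB, GAPDH, POLR2A; bidirectional fit versus DMSO.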

[5] = read-out: Ezrin (EZR), EZR (gene 7430); assay: LTEA_HepaRG_EZR: Life Technologies and Expression Analysis (LTEA) Assay for Ezrin (EZR) using HepaRG (AID 2283491)
How it was run: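 Differentiated human HepaRG cells, 48 h after plating, were exposed in serum-free induction medium for 48 hours to eight half-log concentrations up to 100 uM in 0.5% DMSO. EZR mRNA was measured by TaqMan qRT-PCR, normalized to ACTB, GAPDH and POLR2A, and fitted bidirectionally against DMSO.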

[6] = read-out: Cytochrome P450 3A7 (Homo sapiens) (UniProt P24462); assay: LTEA_HepaRG_CYP3A7: Life Technologies and Expression Analysis (LTEA) Assay for CYP3A7 using HepaRG (AID 2283492)
How it was run: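 CYP3A7 transcript measured by qRT-PCR (ACTB, GAPDH, POLR2A normalization) after 48 h chemical exposure of HepaRG cells in duplicate. Eight half-log concentrations, maximum 100 uM, 0.5% DMSO vehicle; bidirectional curve fitting against DMSO baseline.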

CYP3A5 (gene 1577) = assay: LTEA_HepaRG_CYP3A5: Life Technologies and Expression Analysis (LTEA) Assay for CYP3A5 using HepaRG (AID 2283493)
How it was run: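 Differentiated HepaRG cells in serum-free induction medium were dosed 48 h with test chemicals (8-point half-log series, top 100 uM, 0.5% DMSO, duplicate). CYP3A5 mRNA measured by qRT-PCR, normalized to ACTB, GAPDH, POLR2A; bidirectional fit versus DMSO.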

[7] = read-out: Fatty Acid-Binding Protein 1 (FABP1), FABP1 (gene 2168); assay: LTEA_HepaRG_FABP1: Life Technologies and Expression Analysis (LTEA) Assay for Fatty Acid-Binding Protein 1 (FABP1) using HepaRG (AID 2283494)
How it was run: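 Differentiated human HepaRG cells exposed 48 h in serum-free induction medium to eight half-log concentrations up to 100 uM (0.5% DMSO), duplicate. FABP1 mRNA by qRT-PCR, normalised to ACTB, GAPDH, POLR2A; bidirectional fitting against DMSO.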

[8] = read-out: Cytochrome P450 7A1 (Homo sapiens) (UniProt P22680); assay: LTEA_HepaRG_CYP7A1: Life Technologies and Expression Analysis (LTEA) Assay for Cytochrome P450 7A1 (CYP7A1) using HepaRG (AID 2283496)
How it was run: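 Gene expression endpoint in human HepaRG liver cells treated for 48 h with test chemicals (up to 100 uM, 0.5% DMSO). Values come from bidirectional concentration-response fitting versus DMSO.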

[9] = read-out: Glutathione S-Transferase (GSTA2), GSTA2 (gene 2939); assay: LTEA_HepaRG_GSTA2: Life Technologies and Expression Analysis (LTEA) Assay for Glutathione S-Transferase (GSTA2) using HepaRG (AID 2283497)
How it was run: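 Differentiated human HepaRG cells were exposed in duplicate for 48 h in serum-free induction medium, 8 points from 100 uM top in half-log steps, 0.5% DMSO. GSTA2 mRNA was measured by TaqMan qRT-PCR, normalized to ACTB, GAPDH and POLR2A; bidirectional fit versus DMSO.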

[10] = read-out: growth arrest and DNA damage 45 (GADD45G), GADD45G (gene 10912); assay: LTEA_HepaRG_GADD45G: Life Technologies and Expression Analysis (LTEA) Assay for growth arrest and DNA damage 45 (GADD45G) using HepaRG (AID 2283499)
How it was run: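 GADD45G transcript level by qRT-PCR (housekeeping-normalized: ACTB, GAPDH, POLR2A) after 48 h chemical treatment of a single HepaRG lot in serum-free induction medium; eight-point half-log series up to 100 uM in 0.5% DMSO, duplicates, up- or down-regulation scored.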

[11] = read-out: Glutamate-cysteine ligase regulatory (GCLM), GCLM (gene 2730); assay: LTEA_HepaRG_GCLM: Life Technologies and Expression Analysis (LTEA) Assay for Glutamate-cysteine ligase regulatory (GCLM) using HepaRG (AID 2283500)
How it was run: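 Differentiated human HepaRG cells exposed 48 h in serum-free induction medium to 8-point half-log concentrations (top 100 uM, 0.5% DMSO), in duplicate. GCLM mRNA quantified by qRT-PCR, normalized to ACTB, GAPDH, POLR2A; bidirectional fitting versus DMSO.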

[12] = read-out: Glutathione S-transferase M3 (GSTM3), GSTM3 (gene 2947); assay: LTEA_HepaRG_GSTM3: Life Technologies and Expression Analysis (LTEA) Assay for Glutathione S-transferase M3 (GSTM3) using HepaRG (AID 2283501)
How it was run: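 GSTM3 transcript levels came from Fluidigm TaqMan qRT-PCR normalized to three housekeeping genes, fitted in both directions against DMSO. HepaRG cultures received chemicals for 48 h in serum-free induction medium (0.5% DMSO), 8 half-log concentrations up to 100 uM, duplicate.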

[13] = read-out: Heat shock 70 kDa protein 1 (HSPA1A), gene 3303; assay: LTEA_HepaRG_HSPA1A: Life Technologies and Expression Analysis (LTEA) Assay for Heat shock 70 kDa protein 1 (HSPA1A) using HepaRG (AID 2283502)
How it was run: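 Differentiated human HepaRG cells in serum-free induction medium were exposed in duplicate for 48 h to eight concentrations (top 100 uM, half-log steps, 0.5% DMSO). HSPA1A mRNA was quantified by qRT-PCR, normalized to ACTB, GAPDH and POLR2A, and fitted bidirectionally against DMSO.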

[14] = read-out: Hypoxia-inducible factor 1-alpha (Homo sapiens) (UniProt Q16665); assay: LTEA_HepaRG_HIF1A: Life Technologies and Expression Analysis (LTEA) Assay for Hypoxia-inducible factor 1 (HIF1A) Trancription factor using HepaRG (AID 2283503)
How it was run: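 HepaRG, 48 h exposure, 8-pt half-log series from 100 uM, 0.5% DMSO vehicle, duplicates. Readout: HIF1A transcript by qRT-PCR (Fluidigm array), housekeeping-normalised. Bidirectional curve fit vs DMSO baseline.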

[15] = read-out: 3-Hydroxy-3-Methylglutaryl-CoA Synthase 2 (HMGCS2), HMGCS2 (gene 3158); assay: LTEA_HepaRG_HMGCS2: Life Technologies and Expression Analysis (LTEA) Assay for 3-Hydroxy-3-Methylglutaryl-CoA Synthase 2 (HMGCS2) using HepaRG (AID 2283504)
How it was run: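 Readout is HMGCS2 transcript by qRT-PCR, housekeeping-normalised (ACTB/GAPDH/POLR2A) and fitted bidirectionally against 0.5% DMSO. Differentiated HepaRG cells received chemicals 48 h, duplicate wells, eight half-log concentrations topping at 100 uM.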

HGF (gene 3082) = assay: LTEA_HepaRG_HGF: Life Technologies and Expression Analysis (LTEA) Assay for Hepatocyte Growth Facto (HGF) using HepaRG (AID 2283505)
How it was run: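 HGF transcript was quantified by TaqMan qRT-PCR against three housekeeping genes after 48 h treatment of HepaRG cells. Exposure ran in duplicate over eight half-log steps topping at 100 uM in 0.5% DMSO vehicle.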

[16] = read-out: Insulin Like Growth Factor 1 (IGF1), IGF1 (gene 3479); assay: LTEA_HepaRG_IGF1: Life Technologies and Expression Analysis (LTEA) Assay for Insulin Like Growth Factor 1 (IGF1) using HepaRG (AID 2283506)
How it was run: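 Differentiated human HepaRG cells were dosed for 48 h in serum-free induction medium with 0.5% DMSO, eight half-log concentrations up to 100 uM, in duplicate. IGF1 mRNA was quantified by qRT-PCR normalized to ACTB, GAPDH, POLR2A; bidirectional fitting versus DMSO.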

[17] = read-out: Intercellular Adhesion Molecule 1 (ICAM1), ICAM1 (gene 3383); assay: LTEA_HepaRG_ICAM1: Life Technologies and Expression Analysis (LTEA) Assay for Intercellular Adhesion Molecule 1 (ICAM1) using HepaRG (AID 2283507)
How it was run: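 ICAM1 transcript levels measured by qRT-PCR, normalized to three housekeeping genes (ACTB, GAPDH, POLR2A), after 48 h chemical exposure of HepaRG cells. Duplicate eight-point half-log series from 100 uM in 0.5% DMSO; gain or loss fitted against vehicle.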

[18] = read-out: Insulin-like growth factor-binding protein 1 (IGFBP1), IGFBP1 (gene 3484); assay: LTEA_HepaRG_IGFBP1: Life Technologies and Expression Analysis (LTEA) Assay for Insulin-like growth factor-binding protein 1 (IGFBP1) using HepaRG (AID 2283508)
How it was run: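 Read-out is qRT-PCR transcript level normalized to three housekeeping genes, fitted in both directions against 0.5% DMSO. Differentiated HepaRG cells received eight half-log concentrations (top 100 uM) in duplicate for 48 h in serum-free induction medium.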

Measured: outcome

Sequence of Cytochrome P450 3A7 (Homo sapiens) (P24462 whole entry, looked up): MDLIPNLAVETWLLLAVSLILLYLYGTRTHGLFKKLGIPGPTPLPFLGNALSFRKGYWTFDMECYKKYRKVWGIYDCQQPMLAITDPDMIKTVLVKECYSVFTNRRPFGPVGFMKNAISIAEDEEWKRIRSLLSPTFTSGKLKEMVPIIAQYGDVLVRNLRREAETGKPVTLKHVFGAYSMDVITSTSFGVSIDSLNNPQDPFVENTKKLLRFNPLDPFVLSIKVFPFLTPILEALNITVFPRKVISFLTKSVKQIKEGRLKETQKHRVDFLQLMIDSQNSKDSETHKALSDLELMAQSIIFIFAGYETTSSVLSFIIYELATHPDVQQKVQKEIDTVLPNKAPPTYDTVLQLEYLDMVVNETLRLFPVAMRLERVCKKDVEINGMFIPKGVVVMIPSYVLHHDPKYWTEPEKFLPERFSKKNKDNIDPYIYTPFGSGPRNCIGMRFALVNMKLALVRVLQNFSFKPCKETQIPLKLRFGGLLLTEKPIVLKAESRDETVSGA
Sequence of Hypoxia-inducible factor 1-alpha (Homo sapiens) (Q16665 whole entry, looked up): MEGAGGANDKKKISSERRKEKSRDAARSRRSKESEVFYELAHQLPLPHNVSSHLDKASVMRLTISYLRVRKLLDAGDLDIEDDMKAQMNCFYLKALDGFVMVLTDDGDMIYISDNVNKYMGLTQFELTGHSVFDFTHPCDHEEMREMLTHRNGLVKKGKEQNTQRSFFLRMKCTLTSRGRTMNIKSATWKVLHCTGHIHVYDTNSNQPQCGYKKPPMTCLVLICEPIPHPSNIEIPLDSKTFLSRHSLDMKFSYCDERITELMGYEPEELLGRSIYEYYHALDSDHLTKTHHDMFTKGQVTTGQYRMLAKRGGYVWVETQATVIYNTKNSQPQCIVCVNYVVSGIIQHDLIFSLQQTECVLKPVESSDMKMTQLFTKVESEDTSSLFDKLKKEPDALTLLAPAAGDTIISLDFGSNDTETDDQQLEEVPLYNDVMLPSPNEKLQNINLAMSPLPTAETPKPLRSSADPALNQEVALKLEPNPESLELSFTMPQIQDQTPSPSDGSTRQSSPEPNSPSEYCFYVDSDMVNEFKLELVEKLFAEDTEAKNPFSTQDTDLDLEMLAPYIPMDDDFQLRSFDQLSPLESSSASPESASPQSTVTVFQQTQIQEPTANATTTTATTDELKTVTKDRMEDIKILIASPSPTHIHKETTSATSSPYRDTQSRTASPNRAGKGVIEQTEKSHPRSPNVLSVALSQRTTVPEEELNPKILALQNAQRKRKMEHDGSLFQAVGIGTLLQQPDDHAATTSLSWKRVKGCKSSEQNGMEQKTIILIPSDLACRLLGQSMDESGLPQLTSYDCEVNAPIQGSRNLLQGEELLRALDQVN
Sequence of Cytochrome P450 3A4 (Homo sapiens) (P08684 whole entry, looked up): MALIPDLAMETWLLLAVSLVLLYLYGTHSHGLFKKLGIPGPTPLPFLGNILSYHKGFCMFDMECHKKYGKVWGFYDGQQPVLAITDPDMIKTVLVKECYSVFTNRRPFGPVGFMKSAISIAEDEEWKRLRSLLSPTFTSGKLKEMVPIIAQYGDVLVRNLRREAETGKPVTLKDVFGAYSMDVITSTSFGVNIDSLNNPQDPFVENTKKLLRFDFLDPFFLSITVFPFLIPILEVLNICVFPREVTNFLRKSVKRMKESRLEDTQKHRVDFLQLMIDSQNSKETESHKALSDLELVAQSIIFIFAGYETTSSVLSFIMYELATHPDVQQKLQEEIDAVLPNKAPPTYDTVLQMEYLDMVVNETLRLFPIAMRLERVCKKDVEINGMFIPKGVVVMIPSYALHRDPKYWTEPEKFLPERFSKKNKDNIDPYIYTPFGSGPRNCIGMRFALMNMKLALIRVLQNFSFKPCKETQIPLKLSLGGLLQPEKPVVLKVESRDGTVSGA

N#Cc1cccnc1
inactive: all assays above

Oc1cc(Cl)c(Cl)cc1Cl
not listed: [12]
inactive: all other assays above

CC(C)O.CC(C)O.OCCN(CCO)CCO.OCCN(CCO)CCO.[Ti]
inactive: all assays above
